This is an account of results in PubChem BioAssay (Tox21).

Molecules are shown by their SMILES. Unmarked numbers belong to inactive results. Results filed as inconclusive are left out. The source made the active and inactive calls. Unless noted, calls follow the shape of the dose curve; as a rule, active = well fitted curve in the direction sought with a large enough effect in the repeat runs; inconclusive = weak or mixed curves; inactive = no such curve, though single readings can be large; an effect the other way counts as inactive or inconclusive.

Assay [1] in a line: qHTS assay to identify small molecule antagonists of the estrogen related receptor (ERR) signaling pathway from Tox21 library - cell viability counter screen (AID 1224834). Also: nearly all actives have a fitted effect of over 30% in size. A digest of the protocol:
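ERR reporter cells, 2,000 per well, rested 6 h, then exposed to compound in DMSO for 17.5 hours at 37 C. Viability read as fluorescence after 30 min with CellTiter-Fluor.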
A general note: In qHTS, concentration-response curves come from the screen itself.

The target of assay [2] is Luciferin 4-monooxygenase (Photinus pyralis) (UniProt P08659). The experiment in a line: qHTS assay to identify small molecule inhibitors of firefly luciferase (AID 1224835). Also: nearly all actives have a fitted effect of over 25% in size. Also: potency is read from the fitted curve at half-maximal effect. In short, it runs like this:
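Inhibition of purified Photinus luciferase is measured by luminescence. Substrate levels (D-luciferin, ATP) sit at their KM values. Each compound is tested in a concentration series.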

Assay [3] in a line: qHTS assay to identify small molecule agonists of the constitutive androstane receptor (CAR) signaling pathway - cell viability counter screen (AID 1224836). Also: nearly all actives have a fitted effect of over 45% in size. A digest of the protocol: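 Double-stable HepG2 hepatoma cells (hCAR plus CYP2B6-2.2kb) are treated for 23 h at 37 C with test compounds in 15-point concentration series. PK11195 at 0.75 uM final is co-added. Cell viability is quantified by CellTiter-Fluor.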

Assay [4] can be described thus: qHTS assay to identify small molecule antagonists of the constitutive androstane receptor (CAR) signaling pathway - cell viability counter screen (AID 1224837). Also: nearly all actives have a fitted effect of over 45% in size. A digest of the protocol:
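HepG2 cells stably carrying hCAR and CYP2B6-2.2kb reporter, stimulated with 50 nM CITCO and compounds at 15 concentrations for 23 h at 37 C. Viability measured by CellTiter-Fluor fluorescence.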

Assay [5] addresses Nuclear receptor subfamily 1 group I member 3 (Homo sapiens) (UniProt Q14994). Nature of the assay: qHTS assay to identify small molecule antagonists of the constitutive androstane receptor (CAR) signaling pathway (AID 1224838). Also: nearly all actives have a fitted effect of over 40% in size. In short, it runs like this:
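HepG2 cells stably carrying hCAR and a CYP2B6-2.2kb luciferase reporter, seeded 4 hrs before compound (15 concentrations). Stimulated with 50 nM CITCO for 24 hr at 37 C. ONE-Glo luminescence read after 30 min at room temperature.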

The target is the same in assay [6]. The experiment in a line: qHTS assay to identify small molecule agonists of the constitutive androstane receptor (CAR) signaling pathway (AID 1224839). Also: nearly all actives have a fitted effect of over 15% in size. Also: potency is read from the fitted curve at half-maximal effect. In short, it runs like this:
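Readout: firefly luciferase luminescence via ONE-Glo. System: HepG2 double-stable for hCAR and CYP2B6-2.2kb. Conditions: 15-point compound titration, PK11195 at 0.75 uM final, 24 h incubation.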

Assay [7] can be described thus: qHTS assay to identify small molecule antagonists of the estrogen related receptor signaling pathway with the pleiotropic PPARgamma coactivator (PGC) from Tox21 10K library - cell viability counter screen (AID 1224840; active = well fitted cell-killing curve with a large enough effect in the repeat runs, not every such curve was filed as active; also: nearly all actives have a fitted effect of over 40% in size). In short, it runs like this:
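PGC/ERR cells (2,000/well) plated 6 h, then compound-treated for 17.5 h at 37 C. Viability measured by CellTiter-Fluor fluorescence after 30 min at 37 C, multiplexed with the pathway assay.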

The nature of assay [8]: qHTS assay to identify small molecule antagonists of the estrogen related receptor signaling pathway with the pleiotropic PPARgamma coactivator (PGC) from Tox21 10K library (AID 1224841; call rule not given here; also: actives are mostly falling curves and most rising ones were filed inactive; nearly all actives have a fitted effect of over 50% in size). In short, it runs like this: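 PGC/ERR cell line, 2,000 cells/well, pre-incubated 6 hours at 37 C, then exposed to compounds for 18 hours at 37 C; luciferase read with One-Glo luminescence after 30 min at room temperature.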

Assay [9] can be described thus: qHTS assay to identify small molecule agonists of the estrogen related receptor signaling pathway with the pleiotropic PPARgamma coactivator (PGC) from Tox21 10K library (AID 1224842). Also: nearly all actives have a fitted effect of over 15% in size. Also: potency is read from the fitted curve at half-maximal effect. In short, it runs like this:
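Luminescence from One-Glo (30 min, room temperature) measured after PGC/ERR cells had 18 h at 37 C with pinned compound (23 nL in DMSO). Cells had been seeded at 2,000 per well and pre-incubated 6 h.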

In assay [10] the target is Thyrotropin receptor (Homo sapiens) (UniProt P16473). Nature of the assay: qHTS assay to identify small molecule agonists of the thyroid stimulating hormone receptor (TSHR) signaling pathway (AID 1224843; calls by dose curve; also: nearly all actives have a fitted effect of over 45% in size). A digest of the protocol:
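HEK293 cells stably bearing the thyrotropin receptor were plated at 800 cells/well and challenged with compound (30 min, RT). Accumulated cAMP was quantified via cAMP-d2 competing for cryptate-tagged antibody.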

A short description of assay [11]: qHTS assay to identify small molecule agonists of the hypoxia (HIF-1) signaling pathway - cell viability counter screen (AID 1224844; calls by dose curve; also: nearly all actives have a fitted effect of over 50% in size). A digest of the protocol:
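HRE-bla ME-180 cells, 2,000/well in 0.5% dialyzed FBS medium, treated 17 h at 37C with compounds. Viability read in the same wells as the bla reporter, by CellTiter-Glo luminescence after 30 min at room temperature.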

Assay [12] can be described thus: qHTS assay to identify small molecule agonists of H2AX (AID 1224845; active = well fitted activation curve with a large enough effect in the signal ratio in the repeat runs, not every such curve was filed as active; the % refers to the signal ratio). In short, it runs like this:
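Phospho-H2AX Ser139 measured by HTRF (ex 320 nm; em 665 and 620 nm) after 24 hr antibody incubation. Compounds, 15 concentrations, 0.76% DMSO, were applied to CHO-K1 cells for 3hr at 37C before lysis.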

Assay [13] in a line: qHTS assay to identify small molecule antagonists of the estrogen related receptor (ERR) signaling pathway from Tox21 library (AID 1224848). Also: nearly all actives have a fitted effect of over 50% in size. In short, it runs like this:
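Reading was by luminescence 30 min after ONE-Glo addition. Before that, ERR cells at 2,000 per well had rested 6 h at 37 C/5% CO2 and then received pin-tooled compounds in DMSO for 18 h at 37 C.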

The nature of assay [14]: qHTS assay to identify small molecule agonists of the estrogen related receptor (ERR) signaling pathway from Tox21 library (AID 1224849; calls by dose curve; also: nearly all actives have a fitted effect of over 15% in size). The note with it: ERR reporter cell line, ONE-Glo luciferase, 18 h; at 92.4 µM (top of the series) unless noted. In short, it runs like this: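 ERR reporter cells (NTP line) pre-incubated 6 hours at 37 C, then exposed to compounds for 18 hours at 37 C. ONE-Glo luciferase luminescence was read after 30 minutes at room temperature.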

The nature of assay [15]: qHTS RealTime-Glo MT Cell Viability Assay in HepG2 cells - 24 hour (AID 1224867). Also: nearly all actives have a fitted effect of over 50% in size. A digest of the protocol: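 Compound treatment began 5 h after plating HepG2 cells (600/well) with NanoLuc luciferase and prosubstrate. Plates stayed at 37 C for 40 h; luminescence was captured at six time points, 0 h through 40 h.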
Assay [16] in a line: A CellTox Green Cytotoxicity Assay to monitor cytotoxicity in HEK293 cells - 0 hour (AID 1224869). Also: nearly all actives have a fitted effect of over 50% in size. A digest of the protocol: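 HEK293 cells, 600/well, were preincubated 5 hours and then exposed to compounds at 37 C for up to 40 hours. A cell-impermeant cyanine dye staining dead-cell DNA was read by fluorescence at 0, 8, 16, 24, 32 and 40 h time points.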
The nature of assay [17]: qHTS RealTime-Glo MT Cell Viability Assay in HepG2 cells - 40 hour (AID 1224870). Also: nearly all actives have a fitted effect of over 50% in size. In short, it runs like this: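 Real-time viability: cells seeded at 600 per well together with NanoLuc and cell-permeant prosubstrate, compounds added after 5 h incubation. Luminescence tracked at 0, 8, 16, 24, 32 and 40 h of exposure.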
Assay [18] is described as follows: qHTS assay to identify small molecule agonists of the hypoxia (HIF-1) signaling pathway (AID 1224846; active = well fitted activation curve with a large enough effect in the signal ratio in the repeat runs, not every such curve was filed as active; the % refers to the signal ratio). A digest of the protocol:
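HRE-bla ME-180 beta-lactamase reporter cells in medium with 0.5% dialyzed FBS, pre-incubated 5 h then exposed to compounds 17 h at 37C, 5% CO2; reporter induction read with CCF4-AM FRET substrate.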

The nature of assay [19]: qHTS assay to identify small molecule agonists of H2AX - cell viability counter screen (AID 1224847; calls by dose curve;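 also: wild-type CHO-K1 cells; top concentration of the series differs between compounds; nearly all actives have a fitted effect of over 30% in size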). A digest of the protocol:
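For this counter screen, overnight-attached CHO-K1 cells received test compounds (15 concentrations, 0.76% DMSO final); 3 hr later at 37C, CellTiter-Glo reagent was added and luminescence recorded after 30 min at room temperature.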

A short description of assay [20]: qHTS RealTime-Glo MT Cell Viability Assay in HEK293 cells - 32 hour (AID 1224868). Also: nearly all actives have a fitted effect of over 50% in size. Also: potency is read from the fitted curve at half-maximal effect. A digest of the protocol:
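Quantitative high-throughput screen of the Tox21 10K library in HEK293: cells and RealTime-Glo reagents plated together, compound added at 5 h, luminescence monitored through 40 h at 37 C.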
% is scaled to controls: 0 for no effect and ±100 for the full control effect.

Nuclear receptor subfamily 1 group I member 3 (Homo sapiens), sequence (Q14994 whole entry, looked up): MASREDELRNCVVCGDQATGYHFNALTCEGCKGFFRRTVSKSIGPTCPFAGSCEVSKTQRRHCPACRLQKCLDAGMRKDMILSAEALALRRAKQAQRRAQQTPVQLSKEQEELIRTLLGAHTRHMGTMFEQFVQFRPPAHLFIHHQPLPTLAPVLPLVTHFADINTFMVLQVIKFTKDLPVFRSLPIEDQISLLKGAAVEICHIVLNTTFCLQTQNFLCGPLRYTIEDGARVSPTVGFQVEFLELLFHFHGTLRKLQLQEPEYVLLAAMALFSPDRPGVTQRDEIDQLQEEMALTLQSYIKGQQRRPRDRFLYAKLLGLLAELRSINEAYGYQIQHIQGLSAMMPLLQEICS
Thyrotropin receptor (Homo sapiens), sequence (P16473 whole entry, looked up): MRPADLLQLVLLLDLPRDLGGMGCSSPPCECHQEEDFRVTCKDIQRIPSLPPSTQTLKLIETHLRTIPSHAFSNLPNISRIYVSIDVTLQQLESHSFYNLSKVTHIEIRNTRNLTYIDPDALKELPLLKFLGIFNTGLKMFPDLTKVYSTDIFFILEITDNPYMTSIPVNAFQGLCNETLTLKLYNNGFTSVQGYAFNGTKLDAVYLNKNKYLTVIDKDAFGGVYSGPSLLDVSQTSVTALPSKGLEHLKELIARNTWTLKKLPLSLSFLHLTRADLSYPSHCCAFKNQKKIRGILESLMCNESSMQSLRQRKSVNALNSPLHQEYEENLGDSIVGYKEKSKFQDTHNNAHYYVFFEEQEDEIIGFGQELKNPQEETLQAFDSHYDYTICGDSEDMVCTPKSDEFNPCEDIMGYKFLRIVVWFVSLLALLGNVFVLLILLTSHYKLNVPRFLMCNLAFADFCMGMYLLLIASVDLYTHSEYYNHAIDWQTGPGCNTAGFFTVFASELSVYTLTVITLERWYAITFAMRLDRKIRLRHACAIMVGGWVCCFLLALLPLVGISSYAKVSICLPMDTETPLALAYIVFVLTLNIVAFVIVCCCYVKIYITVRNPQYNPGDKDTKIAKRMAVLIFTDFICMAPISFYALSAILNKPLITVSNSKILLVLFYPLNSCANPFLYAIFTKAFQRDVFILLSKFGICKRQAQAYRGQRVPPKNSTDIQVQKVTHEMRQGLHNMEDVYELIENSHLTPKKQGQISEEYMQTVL
Luciferin 4-monooxygenase (Photinus pyralis), sequence (P08659 whole entry, looked up): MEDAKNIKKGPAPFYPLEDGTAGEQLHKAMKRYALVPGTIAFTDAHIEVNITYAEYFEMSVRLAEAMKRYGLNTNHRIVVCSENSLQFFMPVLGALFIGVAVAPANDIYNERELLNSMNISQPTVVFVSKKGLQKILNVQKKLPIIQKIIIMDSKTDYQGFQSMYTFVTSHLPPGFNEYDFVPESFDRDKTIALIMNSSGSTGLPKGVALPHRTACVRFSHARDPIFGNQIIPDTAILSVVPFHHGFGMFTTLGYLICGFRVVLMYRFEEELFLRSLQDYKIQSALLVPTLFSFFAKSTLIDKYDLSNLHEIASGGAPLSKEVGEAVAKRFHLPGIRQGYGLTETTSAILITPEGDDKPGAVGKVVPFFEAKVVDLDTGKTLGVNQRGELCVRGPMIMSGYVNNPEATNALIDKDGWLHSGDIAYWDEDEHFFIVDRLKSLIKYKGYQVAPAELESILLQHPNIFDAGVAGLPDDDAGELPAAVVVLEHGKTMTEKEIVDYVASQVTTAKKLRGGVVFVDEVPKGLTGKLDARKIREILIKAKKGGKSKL

Turning to `COc1ccc(C(=O)c2ccc(C)cc2)c(O)c1`, the Potency entry in assay [1], in [3], in assay [4], in assay [5], in [7] and in assay [8] was “inactive” throughout. Further, the Potency result in assay [10], in [11], in [12], in [13], in [16] and in assay [17] was “inactive” throughout. In addition, the Potency in assay [2] is 11.4 µM (active); in assay [6] it was 27.6 µM (active); in assay [9] it was 7.78 µM (active). In [14], the activity change, positive = activation was 16.4% (active). In [15], the outcome was inactive.

As for `O=C1OC(=O)C2CC=CCC12` (stereo not given), the Potency result in assay [1], in assay [2], in [3], in assay [4], in assay [5] and in assay [6] was “inactive” throughout. In addition, the Potency result in assay [7], in assay [10], in [11], in assay [12], in assay [19] and in assay [20] was “inactive” in each case. Further, the Potency result in assay [16] and in [17] was “inactive” in each case. Moreover, the outcome in assay [18] and in assay [15] was inactive.

`CCCCCCCCCCCCN1CCOCC1`: the Potency result in assay [1], in assay [2], in assay [3], in assay [4], in assay [5] and in assay [6] was “inactive” in each case. Further, the Potency entry in [7], in assay [8], in assay [9], in assay [10], in assay [11] and in assay [12] was “inactive” in each case. Also, the Potency entry in assay [19], in assay [13], in assay [20], in assay [16] and in assay [17] was “inactive” throughout. The compound was classed as inactive in [18] and in [15]. The activity change, positive = activation in assay [14] was -8.24%.

As for `CC(=O)S[C@H](C(=O)N[C@H]1Cc2ccccc2[C@H]2CCC[C@@H](C(=O)O)N2C1=O)C(C)C`, the Potency result in assay [1], in assay [2], in [3], in assay [4], in assay [5] and in [6] was “inactive” in each case. The Potency result in [7], in [8], in assay [9], in [10], in assay [11] and in [13] was “inactive” in each case. For the same compound, the Potency result in assay [20], in assay [16] and in [17] was “inactive” throughout. In addition, the compound was classed as inactive in [18]. In addition, the activity change, positive = activation in [14] was 1.31%.

In the case of `O=C(O)CNc1ccccc1`, the Potency entry in assay [1], in [2], in [3], in assay [4], in assay [5] and in assay [6] was “inactive” throughout. Besides, the Potency result in assay [7], in assay [8], in [9], in assay [10], in [11] and in assay [12] was “inactive” in each case. Besides, the Potency entry in [19], in assay [13], in assay [20], in [16] and in [17] was “inactive” throughout. The result in [18] and in assay [15] was inactive. Besides, the activity change, positive = activation in assay [14] is 8.78%.

Take `CCOc1ccccc1O`: the Potency entry in assay [1], in [2], in [3], in [4], in assay [5] and in assay [6] was “inactive” throughout. Also, the Potency entry in assay [7], in [10], in [11], in assay [12], in assay [16] and in assay [17] was “inactive” each time. Also, the call in assay [18] and in assay [15] was inactive. Besides, the Potency in assay [20] is 1.74 µM (active).

Consider `Cc1c(N=C=O)cccc1N=C=O`, for which the Potency result in [1], in [2], in assay [3], in assay [4], in assay [5] and in [6] was “inactive” in each case. For the same compound, the Potency result in [7], in assay [10], in [11], in assay [12], in assay [19] and in [20] was “inactive” in each case. The Potency result in assay [16] and in [17] was “inactive” each time. In addition, the outcome in assay [15] was inactive.
